Results filed as inconclusive are left out. A call without a number means that no potency is given here. Active and inactive are the calls of the source. Unless noted, the call rests on the fitted dose curve. Where a SMILES comes first, the peptide text is derived from it. [ ]: non-standard residue; d: D form. pGlu = O=C1CC[C@@H](C(=O)O)N1; Thz = O=C(O)[C@@H]1CSCN1

Sequence of Glucagon-like peptide 1 receptor (Homo sapiens) (P43220 whole entry, looked up): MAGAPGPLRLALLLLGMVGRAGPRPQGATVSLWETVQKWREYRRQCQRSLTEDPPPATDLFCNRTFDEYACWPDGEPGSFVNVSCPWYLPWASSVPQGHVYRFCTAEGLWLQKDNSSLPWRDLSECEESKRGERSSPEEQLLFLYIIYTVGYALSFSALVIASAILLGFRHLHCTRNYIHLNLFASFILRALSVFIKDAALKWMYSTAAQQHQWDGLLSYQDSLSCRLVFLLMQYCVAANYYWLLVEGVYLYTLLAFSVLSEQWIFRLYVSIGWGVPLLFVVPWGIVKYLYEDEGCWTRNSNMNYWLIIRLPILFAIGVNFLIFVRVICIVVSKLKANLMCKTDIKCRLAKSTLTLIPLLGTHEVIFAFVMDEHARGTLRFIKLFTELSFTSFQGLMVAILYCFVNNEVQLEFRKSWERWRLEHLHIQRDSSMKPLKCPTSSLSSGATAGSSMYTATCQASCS

Tested on in the first experiment: not listed separately
Kind of experiment: S16 Schwann cell PMP22 intronic element beta-lactamase assay (AID 624044). Further: nearly all actives have a fitted effect of over 15% in size. Further: potency means the concentration at half of the fitted maximal effect. Particulars: S16 rat Schwann cells, PMP22 element beta-lactamase FRET, 24 h; series mostly up to 38.3 µM. The method in brief:
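Beta-lactamase reporter under a PMP22 intronic regulatory element in stable S16 rat Schwann cells; 24 h compound exposure. 460 nm blue signal normalized between DMSO (0%) and potassium clavulanate, with 535 nm FRET tracking viability; curves classed by r2 and response.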
Turning to `Cc1ccc(O)c(-n2nc3ccccc3n2)c1`, the Potency entry is “inactive”.

With `O=C(CCN1CCN(CCO)CC1)N1c2ccccc2Sc2ccc(C(F)(F)F)cc21`, the Potency result was “inactive”. Same read-out and setting: next, `COc1cc(CNC(=O)CCCC/C=C/C(C)C)ccc1O`: “inactive”. Same read-out and setting: next, `COc1cc(/C=C/C(=O)CC(=O)/C=C/c2ccc(O)c(OC)c2)ccc1O`: “inactive”; `C=C(Nc1ccc(OCC)cc1)Nc1ccc(OCC)cc1`: “inactive”. Same read-out and setting: to `O=C1CC[C@@H](C(=O)N2CSC[C@H]2C(=O)O)N1` ([pGlu]-[Thz]-OH) belongs “inactive”; to `O=C(Nc1ccc(C(=O)O)c(O)c1)c1ccccc1`, “inactive”. `CC(=O)[C@]1(O)Cc2c(O)c3c(c(O)c2[C@@H](O[C@H]2C[C@H](N)[C@H](O)[C@H](C)O2)C1)C(=O)c1c(O)cccc1C3=O`: the Potency was 0.398 µM (active). On the same count and under the same terms, next, `CCC1C(=O)OCC1Cc1cncn1C` (stereo not drawn): “inactive”; `C=CCN1C(=O)C(CC(C)C)NC1=S` (stereo not drawn): “inactive”. Still for that read-out and setting: next, `Oc1c(Br)cc(Br)c2cccnc12`: 19.9 µM (active). Turning to `Nc1cc(-c2ccncc2)c[nH]c1=O`, the Potency entry was “inactive”.

Regarding `CN(C)c1ccc(C(=C2C=CC(=[N+](C)C)C=C2)c2ccccc2)cc1`, the Potency was 3.98 µM (active). Same read-out and setting: next, `CCCOC(=O)c1ccc(O)cc1`: “inactive”; `C#C[C@]1(O)CC[C@H]2[C@@H]3CCc4cc(O)ccc4[C@H]3CC[C@@]21C`: “inactive”; `CN1[C@@H]2CC[C@H]1CC(OC(=O)C(CO)c1ccccc1)C2` (stereo partly drawn): “inactive”.

Consider `CC1(C)[C@@H](O)CC[C@]2(C)[C@H]3C(=O)C=C4[C@@H]5C[C@@](C)(C(=O)O)CC[C@]5(C)CC[C@@]4(C)[C@]3(C)CC[C@@H]12`, for which the Potency entry is “inactive”. The same measure, in the same setting: to `[O-][n+]1ccccc1SSc1cccc[n+]1[O-]` belongs 1.12 µM (active).

In the case of `COc1cc(/C=C/C(=O)N2CCN(CC(=O)N3CCCC3)CC2)cc(OC)c1OC`, the Potency result was “inactive”. Same read-out and setting: to `CCCCCCCCCCCCCCCCCC(=O)O` belongs “inactive”; to `CCCCCCCCCCCCCCCC(=O)OC(C)C`, “inactive”. Same read-out and setting: next, `CCCCCCCCCCCC(=O)[O][Sn]([CH2]CCC)([CH2]CCC)[O]C(=O)CCCCCCCCCCC`: “inactive”; `COc1ccc(/C=C/C(=O)Nc2ccccc2C(=O)O)cc1OC`: “inactive”.

Regarding `O=C(O)COc1ccc(C(=O)c2cccs2)c(Cl)c1Cl`, the Potency entry is “inactive”. On the same count and under the same terms, next, `CCCCCCOc1ccccc1C(N)=O`: “inactive”. `CCOC(=O)c1ccccc1O`: the Potency result is “inactive”. For the compound `O=C(O)c1cc(O)c(O)c(O)c1`, the Potency result is “inactive”. On to `CCCCC[C@H](O)/C=C/[C@@H]1[C@@H](C/C=C\CCCC(=O)O)[C@@H](O)C[C@H]1O`, for which the Potency result is “inactive”. The same measure, in the same setting: next, `N=c1ccn2c(n1)O[C@H]1[C@H](O)[C@@H](CO)O[C@H]12`: 14.1 µM (active). Same read-out and setting: next, `COC(=O)C1=C(C)NC(C)=C(C(=O)OCC(C)C)C1c1ccccc1[N+](=O)[O-]` (stereo not drawn): “inactive”. `Cc1cc(O)c2ccccc2c1O`: the Potency result is “inactive”. For `CCCCCC[C@@H](O)C/C=C\CCCCCCCC(=O)O`, the Potency result was “inactive”.

Turning to `CN1[C@@H]2CC[C@H]1CC(OC(c1ccccc1)c1ccccc1)C2` (stereo partly drawn), the Potency result is “inactive”. The same measure, in the same setting: to `O=C(/C=C/c1ccccc1)NCCO` belongs “inactive”.

For the compound `CC1(C)S[C@@H]2[C@H](NC(=O)[C@H](NC(=O)N3CCN(S(C)(=O)=O)C3=O)c3ccccc3)C(=O)N2[C@H]1C(=O)O`, the Potency entry is “inactive”. The same measure, in the same setting: next, `O=C1CN(/N=C/c2ccc(-c3ccc([N+](=O)[O-])cc3)o2)C(=O)N1`: “inactive”.

For the next experiment, the target named is Glutaminase kidney isoform, mitochondrial (Homo sapiens) (UniProt O94925). Put plainly: qHTS for Inhibitors of Glutaminase (GLS): LOPAC Validation (AID 624146; active means well fitted curve in the direction sought with a large enough effect; an effect the other way counts as inactive or inconclusive;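 further: glutamate product detected by oxidase and peroxidase coupled Amplex red fluorescence gain; nearly all actives have a fitted effect of over 60% in size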). Particulars: glutaminase enzyme activity inhibition; series mostly up to 46.1 µM. The method in brief: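 hKGA in 45 mM KH2PO4 pH 8.2, 0.02% Tween-20 with pin-transferred compounds; 1 mM L-glutamine (stock) plus glutamate oxidase/HRP/Amplex Red coupling added. Fluorescence read initially and after 30 min at RT.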
Sequence of Glutaminase kidney isoform, mitochondrial (Homo sapiens) (O94925 whole entry, looked up, canonical isoform): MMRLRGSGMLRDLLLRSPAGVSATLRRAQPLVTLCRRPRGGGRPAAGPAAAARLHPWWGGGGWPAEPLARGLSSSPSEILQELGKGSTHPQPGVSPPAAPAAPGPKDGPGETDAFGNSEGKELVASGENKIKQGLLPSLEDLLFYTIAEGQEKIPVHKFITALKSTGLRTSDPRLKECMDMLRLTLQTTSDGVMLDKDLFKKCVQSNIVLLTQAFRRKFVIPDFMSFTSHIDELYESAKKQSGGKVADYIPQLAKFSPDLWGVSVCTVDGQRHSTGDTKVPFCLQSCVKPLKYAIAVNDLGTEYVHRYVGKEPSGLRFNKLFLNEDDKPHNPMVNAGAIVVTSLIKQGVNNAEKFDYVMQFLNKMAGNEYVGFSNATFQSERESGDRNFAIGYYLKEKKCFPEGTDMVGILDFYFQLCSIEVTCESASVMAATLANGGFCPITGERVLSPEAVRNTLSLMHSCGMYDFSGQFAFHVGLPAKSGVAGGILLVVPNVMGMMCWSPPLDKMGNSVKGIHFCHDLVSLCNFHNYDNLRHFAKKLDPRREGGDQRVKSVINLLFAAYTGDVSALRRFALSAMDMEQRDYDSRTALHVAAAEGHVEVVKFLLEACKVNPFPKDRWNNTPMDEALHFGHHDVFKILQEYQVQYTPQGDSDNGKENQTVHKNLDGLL
On the technique in general: In qHTS, concentration-response curves come from the screen itself.
Regarding `CCC1C(=O)OCC1Cc1cncn1C` (stereo not drawn), the Potency entry is “inactive”. `COc1ccc(/C=C/C(=O)Nc2ccccc2C(=O)O)cc1OC`: the Potency entry was “inactive”. On the same count and under the same terms, to `N=c1ccn2c(n1)O[C@H]1[C@H](O)[C@@H](CO)O[C@H]12` belongs “inactive”.

Tested on in a further experiment: not listed separately
Kind of experiment: qHTS of Trypanosoma Brucei Inhibitors: LOPAC Validation (AID 624147; active means well fitted curve in the direction sought with a large enough effect; an effect the other way counts as inactive or inconclusive). The settings on record: purified enzyme assay, luminescence, 45 min; series mostly up to 57.5 µM. The method in brief:
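In this concentration-response screen, enzyme-free wells defined baseline while DMSO plates tracked drift. Each reaction combined TbPYK, substrate, compound and 130 uM ADP for 45 min at room temperature. Kinase-Glo Plus luminescence gave the signal.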
For `CCC1C(=O)OCC1Cc1cncn1C` (stereo not drawn), the Potency entry is “inactive”. Still for that read-out and setting: next, `COc1ccc(/C=C/C(=O)Nc2ccccc2C(=O)O)cc1OC`: “inactive”; `N=c1ccn2c(n1)O[C@H]1[C@H](O)[C@@H](CO)O[C@H]12`: “inactive”.

For the next experiment, the target named is Glucagon-like peptide 1 receptor (Homo sapiens) (UniProt P43220). Kind of experiment: qHTS of GLP-1 Receptor Agonists: LOPAC Validation (AID 624148; active means well fitted curve in the direction sought with a large enough effect; an effect the other way counts as inactive or inconclusive;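 further: higher luminescence signal means agonism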). The settings on record: GLP-1R agonist cell assay; series mostly up to 46.1 µM. The procedure, abridged:
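HEK293 cells stably co-expressing GLP-1R and a cAMP-responsive luciferase reporter, plated 12 hours before compound, then incubated 4-6 hr at 37 deg C. Luminescence read 12 min after detection reagent.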
For `CCC1C(=O)OCC1Cc1cncn1C` (stereo not drawn), the compound was called inactive. Still for that read-out and setting: next, `COc1ccc(/C=C/C(=O)Nc2ccccc2C(=O)O)cc1OC`: “inactive”; `N=c1ccn2c(n1)O[C@H]1[C@H](O)[C@@H](CO)O[C@H]12`: “inactive”.

Tested on in another experiment: not listed separately
Kind of experiment: qHTS of Nrf2 Activators: LOPAC Validation (AID 624149; active means well fitted curve in the direction sought with a large enough effect; an effect the other way counts as inactive or inconclusive). The settings on record: Nrf2/ARE reporter cell assay; series mostly up to 46.1 µM. The procedure, abridged: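 AREc32_Fluc cells, 1000/well, OPTI-MEM + 5% FBS, o/n 37 deg C 5% CO2; compound pin-transfer, 24 hr 37 deg C; Steady-Glo 30 min RT, luminescence read.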
With `CCC1C(=O)OCC1Cc1cncn1C` (stereo not drawn), the compound was classed as inactive. For `COc1ccc(/C=C/C(=O)Nc2ccccc2C(=O)O)cc1OC`, the result was inactive.

On to `N=c1ccn2c(n1)O[C@H]1[C@H](O)[C@@H](CO)O[C@H]12`, for which the compound was classed as inactive.
